Compound activity (PubChem)
This is one part of a sample in which hits are shown more often than they occur.
Methyltransferases: Primary Screen for Target Class Profiling of Small Molecule Inhibitors of Methyltransferases; calls only at 40 µM; purified enzyme, MTase-Glo SAH luminescence; hits give low values; actives 3.9% (n = 25,000); call rule not given here
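Each enzyme was reacted with SAM and its substrate, with compounds tested once at 40 uM; SAH formed was read by MTase-Glo luminescence.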
Calls only; 0 = inactive; + = active, no number; ! = a repeat was not active.

SMILES	Methyltransferases
CC(C)CCN1C(=O)c2cc3occc3n2CC1(C)C(=O)NC1CCCCC1 (configuration not stated)	0
CN(C)C/C=C/C(=O)Nc1cc2c(Nc3ccc(F)c(Cl)c3)ncnc2cc1OC1CCOC1 (configuration not stated)	+
CCCC1c2ccc(C)n2CCN1C(=O)NC(CC(=O)OCC)c1ccccc1 (configuration not stated)	0
CCOC(=O)c1cc2n(n1)CC(C)(C(=O)NCCC(C)C)N(Cc1ccc(F)cc1)C2=O (configuration not stated)	0
COc1ccc(CNC(=O)Cn2ccc3cc(S(=O)(=O)N4CCC(C)CC4)ccc32)cc1OC	0
CC1CCN(S(=O)(=O)c2ccc3c(ccn3CC(=O)NCCc3ccco3)c2)CC1	0
Cc1cc(O)c2c(c1)C(=O)c1cc(O)cc(O)c1C2=O	+
COC(=O)C1=COC(O[C@@H]2O[C@H](COC(=O)/C=C/c3ccc(O)cc3)[C@@H](O)[C@H](O)[C@H]2O)C2C(CO)=CCC12 (some centres not stated)	0
CC(C)NC(=O)c1ccc2c(=O)n(Cc3ccccc3)c3nn(Cc4cccc(Cl)c4)c(=O)n3c2c1	0
CC(C)CCn1c(=O)c2ccc(C(=O)NCC(C)C)cc2n2c(=O)n(CC(=O)N(C)c3ccccc3)nc12	0
C=CC(C)(CC/C=C(\C)CC/C=C(\C)CC(O)/C=C(\C)C(=O)O)O[C@@H]1O[C@H](CO)[C@@H](O)[C@H](O)[C@H]1O[C@@H]1O[C@H](CO)[C@@H](O)[C@H](O)[C@H]1O (some centres not stated)	0
CCN1C(=O)c2cc(C(=O)NCCN3CCCCC3)nn2CC1(C)C(=O)NC1CCCC1 (configuration not stated)	0
CN1CCN(Cc2nnc(C(=O)N3CCC[C@@H]3c3ccc(Br)cc3)n2Cc2ccccc2)CC1	0
Clc1ccc(N2CCN(Cc3c[nH]c4ncccc34)CC2)cc1	0
Cc1ccc(NC(=O)N2CCC(n3c(C)cnc3-c3cccnc3)C2)cc1C (configuration not stated)	0
CCCn1cc(C(=O)N2C[C@@H](N(C)C)[C@H](c3ccc(C)cc3)C2)c(C)n1	0
COc1ccc2cc3n(c2c1)CC(C)(C(=O)NC1CCCC1)N(CCC(C)C)C3=O (configuration not stated)	0
C[C@@H](Oc1cc(-c2cnn(C3CCNCC3)c2)cnc1N)c1c(Cl)ccc(F)c1Cl	+!
Cc1cccc(NC(=O)c2ncn3c2C(=O)N(C2CC2)C(C)(C(=O)NCc2ccc(F)cc2)C3)c1C (configuration not stated)	0
CCOC(=O)c1cc2n(n1)CC(C)(C(=O)NCc1ccc(C)cc1)N(CCc1ccc(OCC)cc1)C2=O (configuration not stated)	0
Cc1cc(Cl)ccc1N1C(=O)c2cc(-c3ccccc3)nn2CC1(C)C(=O)NCc1ccccc1 (configuration not stated)	0
Cc1ccc(CNC(=O)CSc2nnc3n(Cc4ccc(C)cc4)c(=O)c4ccccc4n23)cc1	0
CCOc1cccc(NC(=O)c2ccc(N3CCCC3)c(C(F)(F)F)c2)c1	0
CC(C(=O)NCc1ccc2c(c1)OCO2)n1ccc2cc(S(=O)(=O)N3CCCC3)ccc21 (configuration not stated)	0
COC(=O)c1cccc(NC(=O)N2Cc3c(sc4c3CCCC4)-n3cccc3C2c2cc(F)cc(F)c2)c1 (configuration not stated)	0
SMILES	Methyltransferases
COc1ccc(N2C(=O)c3cc4sccc4n3CC2(C)C(=O)NC2CCCCC2)cc1OC (configuration not stated)	0
COc1ccc2cc3n(c2c1)CC(C)(C(=O)NC1CCCCC1)N(CCCc1ccccc1)C3=O (configuration not stated)	0
O=C(Cn1nc2n(CCc3ccccc3)c(=O)c3ccccc3n2c1=O)Nc1cccc(Cl)c1	0
COc1ccc(CCc2nc3c(C)c(-c4c(C)noc4C)c(C)cc3n2CCN2CCOCC2)cc1	+!
COCCCNC(=O)N1Cc2c(sc3c2CCCC3)-n2cccc2C1c1cccc(C)c1 (configuration not stated)	0
O=C(Nc1cnc(Cl)nc1)c1ccc(F)c(F)c1	0
COC(=O)c1ncn2c1C(=O)N(Cc1ccccc1Cl)C(C)(C(=O)NC1CCCCCC1)C2 (configuration not stated)	0
CC1(C(=O)NC2CCCCCC2)Cn2c(c(-n3cccc3)c3ccccc32)C(=O)N1Cc1ccccn1 (configuration not stated)	0
CC1CCCC(NC(=O)Cn2ccc3cc(S(=O)(=O)N4CCCC4)ccc32)C1C (configuration not stated)	0
CCOc1ccc(CN2C(=O)c3cc(-c4ccccc4)nn3CC2(C)C(=O)NCCCOC)cc1 (configuration not stated)	0
CCOC(=O)c1cc2n(n1)CC(C)(C(=O)NC1CCCCC1)N(Cc1ccc(OCC)cc1)C2=O (configuration not stated)	0
CC(C)NC(=O)c1ccc2c(=O)n(C(C)C)c3nn(Cc4ccccc4Cl)c(=O)n3c2c1	0
CCCn1c(=O)c2ccc(C(=O)NC(C)CC)cc2n2c(=O)n(CC(=O)c3ccc(C)cc3C)nc12 (configuration not stated)	0
O=C(Cn1ccc2cc(S(=O)(=O)N3CCCC3)ccc21)NC1CCCCC1	0
O=C(Cn1ccc2cc(S(=O)(=O)N3CCCCC3)ccc21)N1CCCCC1	0
COc1ccc2cc3n(c2c1)CC(C)(C(=O)NCC1CCCO1)N(Cc1ccccc1Cl)C3=O (configuration not stated)	0
CCCn1c(=O)c2ccc(C(=O)NC(C)C)cc2n2c(SCC(=O)Nc3ccc(Cl)cc3)nnc12	0
Cn1c(=O)n(C)c2cc(S(=O)(=O)N3CCN(c4cccc(Cl)c4)CC3)ccc21	0
COc1cc2nc(N3CCCC3)nc(NCCCCCN3CCCC3)c2cc1OC	+!
COc1ccc(-c2cc3n(n2)CC(C)(C(=O)NC2CCCCC2)N(Cc2cccnc2)C3=O)cc1 (configuration not stated)	0
Cn1c(=O)c2ccc(C(=O)NC3CCCC3)cc2n2c(=O)n(CC(=O)c3cccc(Cl)c3)nc12	0
CC1(C(=O)NC2CCCCCC2)Cn2c(cc3sccc32)C(=O)N1Cc1cccc(F)c1 (configuration not stated)	0
COc1cc2nc(-c3cc(F)ccc3O)nc(N[C@@H]3CNC[C@H]3C(C)(C)O)c2cc1OC	0
O=C1CN(Cc2cccc(F)c2)S(=O)(=O)c2ccccc2N1Cc1ccc(Cl)cc1	0
CCc1cc2c(cc3n2CC(C)(C(=O)NC2CCC(C)CC2)N(Cc2cccs2)C3=O)s1 (configuration not stated)	0
SMILES	Methyltransferases
O=[N+]([O-])c1ccc(CNc2nc(NCc3cccc(C(F)(F)F)c3)nc3nc[nH]c23)cc1	+!
CCOC(=O)c1cc2n(n1)CC(C)(C(=O)NCc1ccccc1)N(c1cc(C)ccc1C)C2=O (configuration not stated)	0
CCN(CC)CCCNC(=O)c1cc2n(n1)CC(C)(C(=O)NC1CCCCCC1)N(C)C2=O (configuration not stated)	0
CCOc1ccccc1CNC(=O)c1cc2n(n1)CC(C)(C(=O)NCc1ccc(C)cc1)N(C)C2=O (configuration not stated)	0
CN1C(=O)c2cc(C(=O)NCc3ccccc3Cl)nn2CC1(C)C(=O)NC1CCCCCC1 (configuration not stated)	0
COCCN1C(=O)c2nc3ccccc3n2CC1(C)C(=O)NC1CCCCC1 (configuration not stated)	0
Cc1cc(C)c(NC(=O)N(Cc2ccc3c(c2)Cc2ccccc2-3)C2CCCCCC2)c(C)c1	+
CCN1CCN(Cc2ccc(NC(=O)Nc3ccc(Oc4cc(NC)ncn4)cc3)cc2C(F)(F)F)CC1	+
CC1(C(=O)NC2CCCC2)Cn2c(ccc2-c2ccccc2)C(=O)N1Cc1cccs1 (configuration not stated)	0
COc1ccc(C(=O)N(CCC(C)C)Cc2nc(C)c(C)n2Cc2ccccc2C)c(OC)c1	+
